Assay outcomes deposited in PubChem by The Scripps Research Institute Molecular Screening Center.
Hits are enriched below; roughly 3.4% of the tested compounds scored in any of these assays.
GPR151 ag: human GPR151 activation | Q8TDV0 | PathHunter beta-arrestin GPR151 cells, luminescence | activation, % at 11.2 µM | actives 1% (n = 650,000); in the data active = activation above about 4.9%;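 note: 0% = median of compound wells and 100% = cells with positive control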
MITF inh: inhibitors of human MITF; AlphaScreen MITF homodimerization, bead proximity signal; inhibition, % at 2.6 µM; actives 0.91% (n = 650,000); in the data active = inhibition above about 50%;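 note: 0% = vehicle wells with protein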
Target sequence (O75030 whole entry, looked up): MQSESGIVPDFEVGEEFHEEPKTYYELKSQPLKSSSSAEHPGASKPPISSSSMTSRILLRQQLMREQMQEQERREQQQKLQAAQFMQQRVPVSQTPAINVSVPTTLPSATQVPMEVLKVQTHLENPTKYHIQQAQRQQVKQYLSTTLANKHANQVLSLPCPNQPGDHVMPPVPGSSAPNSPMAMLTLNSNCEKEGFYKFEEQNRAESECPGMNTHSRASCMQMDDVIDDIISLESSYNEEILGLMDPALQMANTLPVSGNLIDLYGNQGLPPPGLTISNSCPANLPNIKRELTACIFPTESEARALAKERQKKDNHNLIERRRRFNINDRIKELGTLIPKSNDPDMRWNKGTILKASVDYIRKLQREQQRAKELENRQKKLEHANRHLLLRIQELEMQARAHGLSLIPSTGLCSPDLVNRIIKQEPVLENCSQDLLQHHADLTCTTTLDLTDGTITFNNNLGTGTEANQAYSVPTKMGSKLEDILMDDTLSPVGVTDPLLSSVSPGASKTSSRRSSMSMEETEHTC
FBW7 act: human FBW7 E3 ligase activation, primary screen | Q969H0 | AlphaScreen FBW7–phospho-cyclin E peptide binding, activator screen | normalized activity (activation), % at 26.1 µM | actives 0.13% (n = 650,000) | AID 1259310; in the data active = normalized activity above about 1.9%;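 note: purified mutant Fbw7 with reduced substrate affinity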
TEAD-YAP inh: TEAD-YAP interaction inhibition | HEK-TIYL cells, TEAD-Gal4/YAP UAS-luciferase luminescence | inhibition, % at 9.12 µM | actives 1.4% (n = 640,000); in the data active = inhibition above about 32%;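 note: 0% = median of test compound wells and 100% = reference inhibitor wells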
MITF inh conf: confirmation of human MITF inhibitors | shares compounds with MITF inh | AlphaScreen MITF homodimerization, biotin/His-MITF beads | inhibition, % at 2.6 µM | actives 16% (n = 4,700);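 active = inhibition above a cutoff derived from the DMSO control wells, cut at about 28% in these data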;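 note: 0% = MITF dimer wells with DMSO only; inhibitors lower the bead chemiluminescence by keeping MITF from dimerizing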
AS interf DR: optically interferes with AlphaScreen signal in dose response. shares compounds with MITF inh. actives 6% (n = 480). AlphaScreen optical interference counterscreen, cell-free. IC50, µM; call rule not given here
AS interf ctr: counter-screen: compounds optically interfering with AlphaScreen; shares compounds with MITF inh; LysRS AlphaScreen counterscreen, signal interference, triplicate; inhibition, % at 2.6 µM; actives 7.6% (n = 4,700); AID 1259376;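 active = inhibition above a cutoff derived from the DMSO control wells, cut at about 30% in these data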
An asterisk follows results filed as active; · = no result given.

SMILES | GPR151 ag | MITF inh | FBW7 act | TEAD-YAP inh | MITF inh conf | AS interf ctr | others
C=CCc1ccc(OCCOCCNC(C)CC)c(OC)c1 (stereo unspecified) | -1.2 | 76.7* | -0.3 | 4.9 | 7.9 | 7.0
Clc1ccc(OCCCn2cncn2)cc1Cl | 1.6 | 62.9* | -0.3 | 5.5 | 13.8 | 7.5
CCC(C)C(NCCC(=O)c1ccc(F)cc1)C(=O)O (stereo unspecified) | -1.4 | 9.9 | 0.2 | 13.3 | · | ·
COc1ccc(CC(=O)NNC(=O)COc2ccc(C(C)C)cc2Br)cc1 | 0.3 | 9.2 | 0.1 | 15.8 | · | ·
COc1cc(/C=C2\C(=O)N(c3ccc(Cl)c(C(=O)O)c3)N=C2C)cc(OC)c1OC | -0.2 | 11.9 | -0.2 | 2.8 | · | ·
COc1cc(OC)cc(C(=O)N2CCN(Cc3ccccc3Cl)CC2)c1 | -0.1 | 60.1* | -0.4 | -12.3 | -2.1 | 2.0
Cc1ccc(C(C)(C)C)c(OCCN2CCN(C)CC2)c1 | 0.2 | 77.0* | 0.4 | -10.8 | 12.7 | 15.2
COc1cc(/C(C#N)=C/N2CCOCC2)c([N+](=O)[O-])cc1OC | -0.8 | 11.2 | 0.0 | -2.5 | · | ·
CCCCOc1ccc(Br)cc1C(=O)O | -0.8 | 8.7 | -0.1 | 3.3 | · | ·
O=C1CCCC2=C1C(c1cccc(O)c1)Nc1ccc(C(=O)c3ccccc3)cc1N2 (stereo unspecified) | -0.7 | 15.5 | 0.1 | 19.8 | · | ·
CCOc1ccccc1C(=O)Nc1cccc(C(F)(F)F)c1 | -1.2 | 8.7 | -0.1 | 17.4 | · | ·
O=C(Nc1ccccc1C(F)(F)F)NC1(C(=O)N2CCCCC2)CCCCC1 | -0.2 | 1.2 | -0.1 | -5.8 | · | ·
Cc1nc2c(C(=O)N3CCOCC3)cnn2c(C)c1Cc1ccc(F)cc1 | 1.4 | -0.1 | 0.0 | -4.8 | · | ·
c1ccc(-c2ccc(OCCCCn3cncn3)cc2)cc1 | 0.7 | 55.4* | -0.2 | -51.0 | 37.0* | 7.2 | AS interf DR=>6.48
CCOc1ccc(/C=C2\SC(=S)N(C(CC(=O)O)C(=O)O)C2=O)cc1 (stereo unspecified) | 0.5 | -8.4 | -0.8 | 6.6 | · | ·
COc1cccc(C(=O)N2CCN(Cc3cc(Br)ccc3OC)CC2)c1 | 0.1 | 58.4* | 0.0 | -12.8 | 12.5 | 14.4
CCOC(=O)N1CCC(N2CCCC(CCC(=O)NCc3cccc(OC)c3)C2)CC1 (stereo unspecified) | -0.2 | 12.4 | 0.0 | 11.6 | · | ·
COc1ccc(C2=N/C(=C\c3ccc4c(c3)OCCO4)C(=O)O2)cc1[N+](=O)[O-] | -0.4 | -4.1 | -0.1 | 2.1 | · | ·
CC(=O)N1CCN(Cc2ccc3c(c2)CN(C(=O)Cc2cccc(F)c2)CCO3)CC1 | 2.6 | -3.4 | -0.1 | 6.7 | · | ·
CCCN(CCC)c1ncnc2c1cnn2-c1ccc(Cl)cc1 | 1.7 | 4.8 | 0.4 | 6.8 | · | ·
COC(=O)C1=C(C)NC2=C(C(=O)CC(c3cccs3)C2)C1c1cccc(OC)c1 (stereo unspecified) | 2.7 | -3.6 | 0.2 | 22.5 | · | ·
CSc1ccc(CN2CCN(Cc3cccnc3)CC2)cc1 | -0.3 | 85.8* | 0.5 | 3.0 | 16.2 | 16.7
O=C1NC(=O)C2C1Sc1[nH]c(=O)sc1C2c1c[nH]c2ccccc12 (stereo unspecified) | -1.4 | 10.6 | -0.1 | -0.7 | · | ·
CCN1CCCC1CNC(=O)Cc1c(C(=O)O)n(CC)c2ccccc12 (stereo unspecified) | -0.2 | -5.2 | 0.1 | -3.9 | · | ·
COCCCNc1ncnc2ccc(Br)cc12 | 1.1 | 1.6 | 0.0 | 29.4 | · | ·
SMILES | GPR151 ag | MITF inh | FBW7 act | TEAD-YAP inh | MITF inh conf | AS interf ctr | others
COc1cccc(CN2CCC(CNc3ccc(-c4ccncc4)cc3)C2)c1 (stereo unspecified) | -2.0 | 62.8* | 0.0 | -6.0 | 61.4* | 11.8 | AS interf DR=>6.48
CC(C)n1cnc2c(Nc3ccccc3)nc(Nc3cnccn3)nc21 | -0.5 | 8.6 | 0.5 | -24.3 | · | ·
c1ccc(CCCN2CCN(Cc3cccnc3)CC2)cc1 | -2.3 | 83.4* | 0.1 | -1.9 | 18.8 | 19.4
Cc1cc(C)n2nc(S(=O)(=O)NCc3ccccc3)nc2n1 | 1.7 | 18.1 | -0.1 | 2.7 | · | ·
CCSc1nc(N)c(C#N)c(CC)c1C#N | 1.4 | 2.0 | 0.0 | -4.8 | · | ·
O=C(C(c1ccccc1)c1ccccc1)N1CCN(Cc2ccc(F)cc2)CC1 | -1.5 | 61.9* | 0.2 | 5.8 | 8.9 | 22.6
O=C(O)c1c(Cl)c(Cl)c(C(=O)O)c(Cl)c1Cl | 0.1 | 1.7 | 0.4 | -4.5 | · | ·
COc1cc(CN2CCN(Cc3cccc(Cl)c3)CC2)cc(OC)c1 | 1.4 | 73.5* | -0.1 | -1.3 | 6.7 | 3.8
O=C(CNS(=O)(=O)c1ccc(Br)cc1)Nc1cccc(F)c1 | 0.7 | 11.7 | 0.1 | -0.8 | · | ·
O=C(N/N=C/c1cc(O)ccc1Br)c1cccnc1 | 0.8 | 59.1* | -0.7 | 66.0* | 87.7* | 100.3*
CN1CCN(Cc2cc([N+](=O)[O-])c(O)c3ncccc23)CC1 | 1.0 | 96.9* | -0.9 | 2.2 | 105.3* | 100.6*
COc1ccc(N(C)C(=O)CCc2nc(-c3ccc(C)cc3)no2)cc1 | -0.6 | 55.8* | 0.0 | 11.8 | 9.7 | -4.5
COc1ccc(-n2nnnc2SCC(=O)Nc2ccc(-n3cnnn3)cc2)cc1 | 1.3 | -1.0 | 0.0 | 4.5 | · | ·
O=C(c1ccc(=O)oc1)N1CCc2ccccc21 | -0.3 | 73.6* | -0.1 | 3.5 | 76.0* | 10.9 | AS interf DR=>7.53
CCOC(=O)c1ccccc1NC(=O)CSc1n[nH]c(N)n1 | 0.4 | 1.3 | 0.0 | 7.4 | · | ·
Cc1ccccc1CN1CCN(C(=O)c2cccc(Cl)c2)CC1 | 0.7 | 62.8* | 0.8 | -6.4 | 7.4 | 11.9
CCOc1cc(N2CCOCC2)c(OCC)cc1NC(=O)c1cccc([N+](=O)[O-])c1C | 3.0 | -0.5 | 0.0 | 3.7 | · | ·
COc1cc(OC)cc(C(=O)N2CCN(Cc3ccco3)CC2)c1 | -2.1 | 58.8* | 0.5 | 1.6 | 2.9 | 16.3
COc1ccc(C(=O)/C=C/Nc2ccc(F)cc2)cc1 | -5.1 | 3.9 | 0.0 | -44.7 | · | ·
COc1cccc(CN2CCN(Cc3cccc(Oc4ccccc4)c3)CC2)c1OC | -0.2 | 74.2* | 0.5 | -6.9 | 4.7 | 2.7
COc1cc(Nc2nc(Nc3ccccn3)nc3c2ncn3-c2ccsc2)cc(OC)c1OC | 1.6 | 7.0 | 0.1 | 31.1 | · | ·
COc1ccccc1NS(=O)(=O)c1cccc(NC(=O)NC2(C(F)(F)F)Oc3ccc(Cl)cc3O2)c1 (stereo unspecified) | -0.5 | 68.0* | 0.0 | -6.7 | -14.4 | 3.5
NC(=O)c1ccc(-c2nc(NC3CC3)c3ncn(-c4ccsc4)c3n2)cc1 | -2.2 | 10.8 | 0.2 | 14.2 | · | ·
CCC(=O)Nc1ccc(C(=O)COC(=O)/C=C/c2ccc3c(c2)OCO3)cc1 | 1.3 | -13.6 | -0.1 | -2.0 | · | ·
CCOC(=O)c1c(-c2ccc(F)cc2)csc1NC(=O)CN1CCN(CC)CC1 | -0.6 | 62.9* | 0.2 | 9.5 | 5.0 | 13.7
Cc1[nH]c(=O)[nH]c1C(=O)CCCCC(=O)OCC(=O)Oc1ccc2ccccc2c1 | 1.0 | 112.0* | -0.9 | -6.0 | 111.4* | 98.3*
O=C(NC1CCCCC1)N1CCN2C(=O)[C@@H]3CCCN3C(=O)[C@H]2C1 | 0.9 | 82.1* | 0.2 | 7.6 | 70.6* | -11.8 | AS interf DR=>6.48
COc1cc(Br)c(CN(C)CCN(C)C)cc1OC | 1.3 | -15.7 | -0.2 | -3.2 | · | ·
